Experimental data reported in PubChem BioAssay (EPA / NIEHS).
The source made the active and inactive calls. The calls were made as follows: active = hit-call score of the fitted dose curve at least 0.9, where 1 is the maximum; inactive = score below 0.9.

read-out: Peroxisomal acyl-coenzyme A oxidase 1 (ACOX1) gene, ACOX1 (gene 51); assay: LTEA_HepaRG_ACOX1: Life Technologies and Expression Analysis (LTEA) Assay for Peroxisomal acyl-coenzyme A oxidase 1 (ACOX1) gene using HepaRG (AID 2283467); conditions: mRNA level, 48 h; actives raise or lower the signal
Procedure: LTEA_HepaRG is a cell based, multiplexed-readout assay that uses HepaRG, a human liver cell line, with measurements taken at 48 hours after chemical dosing on a 96-well plate.LTEA_HepaRG_ACOX1 is one of 102 assay component(s) measured in the LTEA HepaRG cell culture assay. It is a marker of Steatosis.Data from the assay component LTEA_HepaRG_ACOX1 was analyzed into 1 endpoint. This assay endpoint, LTEA_HepaRG_ACOX1, was analyzed with bidirectional fitting relative to DMSO as the negative control and baseline of activity. Using a type of inducible reporter, measures of mRNA induction for gain or loss-of-signal activity can be used to understand regulation of transcription factor activity. To generalize the intended target to other relatable targets, this assay endpoint is annotated to the oxidase intended target family, where the subfamily is steatosis.
A total of 1060 chemcials from the ToxCast library were tested in eight-point concentration-response experiments. Cell culture and cytotoxicity assays were conducted at Thermo Fisher Scientific's Custom Services facility (Madison, WI). A single lot of human HepaRG cells (Thermo Fisher Scientific, Frederick, MD) was used for the cell culture experiments. 96-well format collagen type I coated plates of human HepaRG cells were prepared using established methods. Briefly, cryopreserved HepaRG cells were thawed, plated at a density of approximately 100,000 cells/well in HepaRG Thaw, Plate, and General Purpose media (HPRG770, Thermo Fisher Scientific), and incubated for 48 hours. 0.5% DMSO was selected as vehicle control to balance the requisite need of DMSO in HepaRG cultures to maintain differentiation (for example, baseline metabolism, proportions of hepatocytes vs. cholangiocytes), while enabling further hepatic receptor pathway activation (for example, PXR and CAR) in response to chemical exposure. 48 hours after plating, the culture medium was replaced with HepaRG Serum-Free Incudtion Media. Cells were exposed to each test chemical in duplicate and maintained in CO2 incubators for another 48 hours. Chemical plates were thawed to room temperature and 200x concentrations of treatment groups were prepared. 8-point conentration-reponse curves were made with the highest exposure at 100 uM, followed by half-log dilutions, all in 0.5% DMSO. Each test plate contained variouse controls, induction positive controls (1mM phenobarbital), cytotoxicity positive controls ([…] aflatoxin B1), vehicle controls (0.5% DMSO), and total lysis controls (0.5% DMSO). Cell morphology images were taken using an Essen IncuCyte FLR automated microscope, with six 96-well plates imaged in about 24 minutes. Images were captured and exported and JPEG files. Spent culture media was transfered to black-well plates for the LDH assay, and remaining media was sorted at -80 C for later use. Cells were treated with RLT buffer and frozen until shipped for gene expression analysis. Total RNA was isolated from the cell suspension in 75 uL of Buffer RLT (Qiagen, Germantown, MD 20874) by Quintiles/Expression Analysis (Durham, NC) using a custom isolation procedure. Total RNA from each plate well was transferred to a preamplification plate. Fluidigm's 96.96 Dynamic ArrayTM (Fluidigm, Amsterdam, the Netherlands) technology was used for gene expression analyses by quantitative reverse transcription polymerase chain reaction (qRT-PCR, performed by Quintiles/Expression Analysis, Durham, NC)89. Standard TaqManTM Assays (Applied Biosystems/ThermoFisher Scientific, Foster City, CA) were used to assess the expression of 93 genes selected based on their selectivity and sensitivity to important hepatic receptors known to be modulated by environmental chemicals; importance in human hepatocyte functionality; and hepatotoxicity. […]

outcome, inactive:
CC[C@H](C)C(=O)O[C@H]1C[C@@H](C)C=C2C=C[C@H](C)[C@H](CC[C@@H]3C[C@@H](O)CC(=O)O3)[C@H]21
Cc1ccc(O)cc1
CCOCCO
Nc1ccc(Nc2ccccc2)cc1
CCOC(=O)COc1ccc2c(c1)CC(NCC(O)c1cccc(Cl)c1)CC2 (stereo not given)
CC(C)CCO
O=C(O)c1cccc(N(Cc2cccnc2)c2ccc(OC(F)F)c(OC(F)F)c2)c1
COc1ccc(-n2nc(C(F)F)cc2-c2ccc(S(C)=O)cc2)cc1 (stereo not given)
CC(C)CCCCCCOC(=O)c1ccc(C(=O)OCCCCCCC(C)C)c(C(=O)OCCCCCCC(C)C)c1
CC(C)=CCC/C(C)=C\CO
Cc1ccc(C)c(O)c1
CC(=O)OC[C@H]1O[C@@](COC(C)=O)(O[C@H]2O[C@H](COC(C)=O)[C@@H](OC(C)=O)[C@H](OC(C)=O)[C@H]2OC(C)=O)[C@@H](OC(C)=O)[C@@H]1OC(C)=O
CCC(C)(C)C(=O)O[C@H]1C[C@@H](C)C=C2C=C[C@H](C)[C@H](CC[C@@H]3C[C@@H](O)CC(=O)O3)[C@H]21
CC(C)c1cccc(C(C)C)c1N1C(=O)c2ccc(O)cc2C1=O
O=c1[nH]c2ccc(S(=O)CCN3CCC(Cc4ccc(F)cc4)CC3)cc2o1 (stereo not given)
CCCCCCCCCCCCc1ccccc1
CC(C)=CCCC(C)CCO (stereo not given)
Clc1nc(Cl)c(Cl)c(Cl)c1Cl
Cn1c(=O)cc(Oc2ccc(F)cc2F)c2cnc(NCC(C)(C)O)nc21
C1=CCCC=CCCC=CCC1
C1N2CN3CN1CN(C2)C3
CCOC(=O)CC(CC(=O)OCC)(OC(C)=O)C(=O)OCC
CC(C)(O)c1coc(S(=O)(=O)NC(=O)Nc2c3c(cc4c2CCC4)CCC3)c1
NC(=O)NO
O=C(NS(=O)(=O)/C=C/c1ccccc1)c1ccc(F)cc1Cl
Oc1ccc2c(c1)-c1ccccc1C2
C[C@](N)(Cc1ccc(O)c(O)c1)C(=O)O
COC(=O)c1ccccc1O
CN(C)c1ccc(Cc2ccc(N(C)C)cc2)cc1
O=P(OC(CCl)CCl)(OC(CCl)CCl)OC(CCl)CCl
O=c1n(CC2CO2)c(=O)n(CC2CO2)c(=O)n1CC1CO1 (stereo not given)
O=C(O)CCN(C1(C(=O)NO)CCCC1)S(=O)(=O)c1ccc(Oc2ccc(F)cc2)cc1
Cc1ccc(N)cc1O
O=C1OC(=O)C2C3C=CC(C3)C12 (stereo not given)
CCCCCCCCO
CNCc1ccc(NC(=O)c2c[nH]c3c2C(=O)CCC3)cc1
COC(=O)CC(=O)OC
O=C(OC[C@H]1O[C@@H](OC(=O)c2cc(O)c(O)c(OC(=O)c3cc(O)c(O)c(O)c3)c2)[C@H](OC(=O)c2cc(O)c(O)c(OC(=O)c3cc(O)c(O)c(O)c3)c2)[C@@H](OC(=O)c2cc(O)c(O)c(OC(=O)c3cc(O)c(O)c(O)c3)c2)[C@@H]1OC(=O)c1cc(O)c(O)c(OC(=O)c2cc(O)c(O)c(O)c2)c1)c1cc(O)c(O)c(OC(=O)c2cc(O)c(O)c(O)c2)c1

AC50, active:
Fc1ccccc1[C@@H](F)COC1CCC(Nc2ncnc3[nH]ncc23)CC1 (stereo not given in full) 34.1 µM
CCCN(C1CCN(C(=O)C2CCNCC2)CC1)[C@@H]1CCc2ccc(OC)cc2C1 33.1 µM
